Results published in paper PMC4336329 (PLoS ONE, 2015).
About 14,000 (4.5%) of roughly 310,000 compounds showed an effect of 50% or more. The effect is printed as a negative number. Many of the other results were omitted from the sample, so strong results are more common in it than they were.

biological target: human ether-à-go-go-related gene (hERG) potassium channel (human, UniProt Q12809); assay: primary screen, population patch clamp on CHO cells stably expressing hERG; higher = less effect of the substance
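Further: peak tail current of the secondary pulse compared with the same well before compound.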

Chain of human ether-à-go-go-related gene (hERG) potassium channel (Q12809 whole entry, looked up): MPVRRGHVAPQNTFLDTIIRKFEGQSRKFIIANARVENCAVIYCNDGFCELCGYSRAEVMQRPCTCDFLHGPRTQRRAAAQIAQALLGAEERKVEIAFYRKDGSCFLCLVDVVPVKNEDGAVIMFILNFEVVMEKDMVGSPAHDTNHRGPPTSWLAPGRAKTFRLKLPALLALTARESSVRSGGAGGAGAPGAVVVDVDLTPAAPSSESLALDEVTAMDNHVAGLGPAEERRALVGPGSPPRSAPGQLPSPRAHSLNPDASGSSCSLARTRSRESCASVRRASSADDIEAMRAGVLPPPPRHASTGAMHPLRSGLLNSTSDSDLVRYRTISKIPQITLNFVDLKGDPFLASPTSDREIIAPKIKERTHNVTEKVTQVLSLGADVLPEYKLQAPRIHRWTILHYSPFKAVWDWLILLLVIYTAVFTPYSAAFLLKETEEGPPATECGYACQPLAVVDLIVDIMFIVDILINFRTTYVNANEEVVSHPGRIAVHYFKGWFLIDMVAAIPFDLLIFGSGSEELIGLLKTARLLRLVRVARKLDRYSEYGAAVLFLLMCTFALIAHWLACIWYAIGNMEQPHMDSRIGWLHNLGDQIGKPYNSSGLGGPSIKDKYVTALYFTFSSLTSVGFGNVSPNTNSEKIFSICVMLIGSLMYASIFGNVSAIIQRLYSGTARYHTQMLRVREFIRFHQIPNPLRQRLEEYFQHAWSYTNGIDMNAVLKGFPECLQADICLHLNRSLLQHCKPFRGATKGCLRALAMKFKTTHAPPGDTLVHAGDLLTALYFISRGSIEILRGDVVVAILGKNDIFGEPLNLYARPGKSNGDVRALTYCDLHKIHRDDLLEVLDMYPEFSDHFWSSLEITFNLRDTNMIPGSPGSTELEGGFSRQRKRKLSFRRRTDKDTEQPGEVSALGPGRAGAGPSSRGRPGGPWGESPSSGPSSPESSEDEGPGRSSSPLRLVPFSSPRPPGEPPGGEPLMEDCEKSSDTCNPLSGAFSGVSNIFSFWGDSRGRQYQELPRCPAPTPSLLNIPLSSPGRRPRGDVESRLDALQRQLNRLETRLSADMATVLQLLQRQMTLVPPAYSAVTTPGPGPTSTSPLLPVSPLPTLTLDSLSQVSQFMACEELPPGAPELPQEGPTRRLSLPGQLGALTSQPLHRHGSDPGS

| Structure (SMILES) | hERG current change (%, negative = inhibition) at 10uM [%] |
| --- | --- |
| Cc1ccc(S(=O)(=O)N2CCOCC2)cc1NC(=O)CSc1ccc(Cl)cc1 | -51.3 |
| COc1ccc(CNC(=O)N2CCN(c3ccc(F)cc3)CC2)cc1 | -6.24 |
| Cc1ccc2nc(N3CCN(C(=O)c4cccs4)CC3)c(C#N)cc2c1 | -76.9 |
| C=CC[N+]1(C)CC[C@]23c4c5ccc(O)c4O[C@H]2C(=O)CC[C@@]3(O)[C@H]1C5.[I-] (stereo partly shown) | 17.8 |
| O=C1c2ccccc2S(=O)(=O)N1CC(O)Cn1c2ccccc2c2ccccc21 (stereo not shown) | 3.03 |
| Cc1ccc(NC(=O)Cn2cnc3ccccc32)cc1C | -3.44 |
| O=C(c1ccc([N+](=O)[O-])s1)N1CCN(c2ccccn2)CC1 | -20.4 |
| COc1cccc(NC(=O)N2CCCC2C(=O)Nc2ccc3c(c2)OCO3)c1 (stereo not shown) | 15.8 |
| COc1ccc(CC(=O)Nc2cc(Cl)ccc2N2CCCC2)cc1 | 15.7 |
| CCc1ccc(N2CCN(CCNC(=O)Nc3ccc(OC)cc3)CC2)cc1 | -29.9 |
| COc1cccc(CN2CCN(Cc3c(C)nn(C(C)C)c3C)CC2CCO)c1 (stereo not shown) | -2.68 |
| COc1ccc(N(CC(=O)NC2CC3CCC2C3)S(=O)(=O)c2ccccc2)cc1Cl (stereo not shown) | -19.4 |
| CCOC(=O)C1(Cc2ccc(OC)cc2)CCN(S(C)(=O)=O)CC1 | 25.6 |
| C/C(CC(=O)NCc1ccco1)=N\NC(=O)c1ccc(Cl)cc1Cl | 8.44 |
| Cc1n[nH]c(C)c1CCNC(=O)C1CCC(=O)N(CCc2cccc(F)c2)C1 (stereo not shown) | 9.63 |
| COc1ccc(CNC(=O)COc2ccc([N+](=O)[O-])cc2)cc1 | -64.5 |
| COC(=O)c1ccc(-c2noc(CN(Cc3ccncc3)CC3CCCO3)n2)cc1 (stereo not shown) | -28.5 |
| O=C(c1ccc2nc(N3CCOCC3)sc2c1)N1CCN(C(=O)c2ccco2)CC1 | -47.4 |
| CN(C)c1nccc(N(Cc2ccccc2)Cc2ccccc2)c1C#N | -58.3 |
| CSc1ccccc1OCc1cc(C(=O)NCC(C)(C)N2CCOCC2)no1 | -93 |
| O=C(c1ccccc1Br)N1CCC(c2nc3ccccc3s2)CC1 | -35.1 |
| Cc1oc(-c2ccc(Cl)cc2)nc1CN1CCC(C(=O)NCCCN2CCCC2=O)CC1 | -33.9 |
| O=C(N/C(=C/c1cccc([N+](=O)[O-])c1)C(=O)N1CCOCC1)c1ccccc1Br | -7.05 |
| COCCCNC(=S)Nc1cccc(S(=O)(=O)NC2=NCCC2)c1 | 36.7 |
| CC(NC(=O)COC(=O)c1ccc(N(C)C)cc1)c1ccccc1 (stereo not shown) | 3.44 |
| COc1ccc(O)c(-c2cn[nH]c2-c2cccs2)c1 | 7.6 |

| Structure (SMILES) | hERG current change (%, negative = inhibition) at 10uM [%] |
| --- | --- |
| CN(C)c1ccc(C2SCCN2C(=O)c2ccc([N+](=O)[O-])cc2)cc1 (stereo not shown) | -66.7 |
| Cc1ccc2c(CC(=O)OCc3nc(N)nc(Nc4ccccc4C)n3)coc2c1 | 5.79 |
| COc1ccc(S(=O)(=O)CCC(=O)N2CCN(c3ccc(F)cc3)CC2)cc1 | -59.7 |
| COc1ccccc1N1CCN(c2ccc([N+](=O)[O-])cn2)CC1 | 0.823 |
| COc1ccc(C(=O)NCC(=O)N/N=C/c2cccc(OC(=O)c3ccco3)c2)cc1OC | 21.6 |
| C#CCN(C(=O)c1ccc(OC)c(OC2CCN(C(C)C)CC2)c1)C1CCCCC1 | -46.4 |
| CN(CC1CCCN(CCc2ccc(Cl)cc2)C1)C(=O)C(=O)c1ccco1 (stereo not shown) | -74.5 |
| Cc1cc(=O)oc2ccc(OCc3ccccc3)cc12 | 5.11 |
| O=C(CN1CCN(c2ccc(O)cc2)CC1)Nc1ccc(SC(F)F)cc1 | -74.7 |
| Cc1cccc(NC(=O)CN2CCN(C(=O)C3CCCO3)CC2)c1C (stereo not shown) | 9.91 |
| Cc1ccc(C(=O)N2CCCC2)cc1S(=O)(=O)N1CCOCC1 | 1.43 |
| COc1ccc(COCC(O)CN2CCOCC2)cc1OC.Cl (stereo not shown) | 20.8 |
| CCn1c(=N)n(CC(=O)c2cccc(OC)c2)c2ccccc21 | -16.6 |
| CCc1ccc(/C=C2\SC(=S)N(CCCC(=O)Nc3nccs3)C2=O)cc1 | 8.83 |
| CC1(c2nnc(Cc3ccccc3)o2)CC(c2ccc(C#N)cc2)=NO1 (stereo not shown) | -62.3 |
| COc1cc2c(cc1OC)CN(c1nc(CN3CCOCC3)nc3sc4c(c13)CCC(C)C4)CC2 (stereo not shown) | -67.5 |
| O=C(CN1CCC2(CC1)OCCO2)c1ccc2cc[nH]c2c1 | -15.2 |
| CCn1cc([N+](=O)[O-])c(C(=O)N2N=C(c3ccccc3)CC2c2ccc([N+](=O)[O-])cc2)n1 (stereo not shown) | -37.2 |
| CCOc1ccc(CN(C)CC(=O)Nc2ccc3c(c2)CCC3)cc1OC | -39 |
| O=C(NC1CCS(=O)(=O)C1)c1cc(-c2ccccc2)nc2ccccc12 (stereo not shown) | 13.6 |
| CCOc1ccc(NC(=S)N2CCN(S(=O)(=O)c3ccccc3)CC2)cc1 | -31.6 |
| O=C(Nc1ccccc1)N1CCC(n2c(=O)[nH]c3ccccc32)CC1 | -8.18 |
| O=C(COc1ccccc1C(=O)Nc1ccccc1)NCCc1ccccc1 | 34.4 |
| Cc1cc(Cl)ccc1NC(=O)CN1C(=O)C(=O)N(C2CCCC2)C1=O | -5 |
| COc1ccc(-c2csc(-c3cc4ccccc4oc3=N)n2)cc1 | -4.44 |
| O=C(c1ccccc1Cl)c1c(O)c2ccccc2oc1=O | -3.19 |
